Compounds with a hit are over-represented: about 7% of the library has one in this group of screens.
AHR activator: activators of human aryl hydrocarbon receptor. AHR-responsive luciferase reporter cells, luminescence. activation, % at 5 µM. hit rate 2.5% among 320,000; in the data active = activation above about 47%;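 note: 0% = vehicle wells and 100% = reference agonist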
ADAM10 inh: ADAM10 inhibition, QFRET primary screen; AID 720582; hit rate 0.62% among 370,000; recombinant ADAM10, EDANS/DABCYL FRET peptide cleavage, 3 h; inhibition, % at 7 µM;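 active = inhibition above a per-campaign cutoff equal to the mean of compounds falling between control-based bounds plus 3 SD, cut at about 20% in these data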;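 note: 0% = DMSO wells while the 100% control is not disclosed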
NR3A LBD binder: modulators (binders) of human NR3A ligand-binding domain; NR3A LBD differential scanning fluorimetry, Tm shift; 0% = protein alone, 100% = glycine-bound protein; Tm shift relative to glycine control, % at 25 µM; hit rate 2.5% among 340,000;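 active = melting temperature shift of at least 10% of the positive control shift, at one fixed dose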
rCAG RNA binder: molecules binding r(CAG) RNA repeats. r(CAG) RNA repeat, TO-PRO-1 dye displacement fluorescence. inhibition, % at 3 µM. hit rate 1.3% among 370,000. AID 651821;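 active = inhibition above the plate cutoff, the mean of all test compounds on that plate plus 3 SD, cut at about 35% in these data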;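 note: 0% = DMSO alone and 100% = 100 µM mitoxantrone as full dye displacement; higher means more dye released from RNA so lower well fluorescence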
KLK7 zymogen act: activates the human kallikrein-7 zymogen. activation, % at 7 µM. hit rate 0.9% among 370,000. purified proKLK7, EDANS-DABCYL substrate fluorescence; 100% is mature enzyme control, 0% vehicle;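 active = activation above the mean of all tested compounds plus 3 SD, computed per campaign excluding outliers beyond control limits, cut at about 13% in these data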
Target sequence (P49862 whole entry, looked up): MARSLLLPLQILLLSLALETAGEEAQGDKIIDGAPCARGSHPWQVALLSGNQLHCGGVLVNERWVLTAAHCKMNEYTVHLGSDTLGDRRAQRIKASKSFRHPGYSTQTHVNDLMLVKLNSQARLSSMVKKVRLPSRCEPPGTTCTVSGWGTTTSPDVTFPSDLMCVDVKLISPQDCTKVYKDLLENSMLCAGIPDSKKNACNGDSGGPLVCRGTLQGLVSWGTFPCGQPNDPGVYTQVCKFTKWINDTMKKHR
ADAM17 inh: inhibitors of human ADAM17. inhibition, % at 6.95 µM. hit rate 0.83% among 370,000. AID 720648. P78536. recombinant ADAM17, EDANS/DABCYL FRET peptide cleavage;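 active = inhibition above the mean of compounds lying between control limits plus 3 SD, set per campaign, cut at about 8.5% in these data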;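 note: 0% = DMSO-only wells as the low control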
proKLK7 act conf: proKLK7 activation, confirmation; shares compounds with KLK7 zymogen act; purified proKLK7, EDANS-DABCYL substrate fluorescence; scaled: vehicle 0, mature enzyme 100; activation, % at 7 µM; hit rate 68% among 3,200; AID 686949;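 active = activation, as change over the incubation, above the mean of all tested compounds plus 3 SD, cut at about 13% in these data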
EDANS-DABCYL int: optically interferes with EDANS-DABCYL signal, flagging KLK7 hits; shares compounds with KLK7 zymogen act; AID 686952; EDANS-DABCYL substrate fluorescence interference, no enzyme, 4 h; solvent 0%, active enzyme control 100%; hit rate 80% among 3,200; activation, % at 7 µM;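 active = activation above the all-compound mean plus 3 SD, ignoring values outside control-based bounds, cut at about 4.8% in these data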;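 note: value is the 4 h activation minus the activation read at time zero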
K7 EDANS ctr: EDANS fluorescence interference in dose response, no enzyme; shares compounds with KLK7 zymogen act; EDANS-DABCYL peptide fluorescence interference; EC50, µM; hit rate 20% among 250; AID 720493;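 active = compounds that raise the fluorescence signal in this interference counterscreen, with EC50 at or below 10 µM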;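 note: intact quenched peptide substrate alone read at 355 nm excitation and 520 nm emission; signal is fluorescence gain from T0 to T4 after four hours at room temperature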
Starred values were filed as active, the others as inactive; i = inactive; · = no result given.

SMILES	AHR activator	ADAM10 inh	NR3A LBD binder	rCAG RNA binder	KLK7 zymogen act	ADAM17 inh	proKLK7 act conf	EDANS-DABCYL int	others
O=c1[nH]c(N2CCOCC2)cc2ccccc12	4	i	-2	3	34*	-200	20*	-7	K7 EDANS ctr=>70
COc1ccc(C2=NN(C(=O)CSc3ncccn3)C(c3ccc(OC)cc3)C2)cc1 (centres undefined)	0	3	-1	1	0	7	·	·
CCN1CCCC1Cn1cnc2c([nH]c3ccc(C)cc32)c1=O (centres undefined)	3	-393	0	1	16*	-115	5	5.0*
CC(=O)CCS(=O)(=O)c1ccc(NC(C)=O)cc1	1	-7	1	1	-1	7	·	·
Cc1ccc(S(=O)(=O)N2CCCC(C(=O)Nc3c(C)n(C)n(-c4ccccc4)c3=O)C2)cc1 (centres undefined)	·	0	·	-1	0	0	·	·
CSc1cccc(NC(=S)NN/C(=N/S(=O)(=O)c2ccccc2)N2CCCC2)c1	·	-3	·	5	1	-1	·	·
COc1cc2c(cc1OC)C(C(N)=O)NCC2 (centres undefined)	·	-342	3	1	54*	-82	0	1
CCN(CC)C(=O)[C@H]1C[C@H](CC(=O)NCc2ccco2)C(=O)N2CCc3c([nH]c4cc(-c5ccco5)ccc34)[C@]12C	·	i	2	6	112*	-147	44*	51*
CCCc1cc(=O)oc2c(CN(CC)CC)c(O)c(Cl)cc12	-1	i	-1	7	53*	i	66*	68*
CC(C)C[C@H](NC1(C(=O)NC2CCCCC2)CCCCC1)C(=O)NCC(c1ccccc1)c1ccccc1	·	3	·	·	·	-1	·	·
CCOc1ccc(-c2cc(C(=O)NCCCN3CCCC3)c3ccccc3n2)cc1	8	-375	-1	6	24*	-136	-1	-5
NC(=S)NNc1ccnc2cc(Cl)ccc12	4	-2	1	2	16*	-2	20*	21*
CN(C(=O)NC(=O)C1=C(N2CCOCC2)/C(=C/c2ccccc2)CC1)S(C)(=O)=O	0	-296	·	9	146*	-100	342*	332*
COC(=O)c1cc2c(c3c4cc(OC)ccc4n(S(C)(=O)=O)c13)C(=O)N(C)C2	·	-26	·	17	2	-12	·	·
CNC(=O)OCc1cocc1COC(=O)NC	·	1	·	2	42*	1	0	0
Oc1cc2c(cc1O)[C@H]1c3ccc(O)c(O)c3OC[C@@]1(O)C2	-1	-1	1	2	10	-2	·	·
O=C(/C=C/c1c(F)cccc1Cl)Nc1ccncc1	45	-14	-8	-2	1	4	·	·
Cc1ccc(S(=O)(=O)NC(C(=O)Oc2cc3oc(=O)cc(C)c3cc2Cl)C(C)C)cc1 (centres undefined)	2	i	1	2	104*	i	173*	102*
COC(=O)c1cc2c(c3c4cc(C)ccc4n(S(=O)(=O)c4ccc(C)cc4)c13)C(=O)N(Cc1ccccc1OC)C2	·	-12	·	12	-1	1	·	·
CC12CCC(=O)N1c1c(sc3nc(N4CCOCC4)c4c(c13)CCCC4)C(=O)N2 (centres undefined)	5	i	-4	-3	20*	-176	69*	68*
O=C(COC(=O)Cc1ccccc1[N+](=O)[O-])NCc1ccc(F)cc1	-2	2	1	-2	-1	-1	·	·
Cc1ccc(S(=O)(=O)NC(C(=O)Oc2ccc3ccc(=O)oc3c2)c2ccccc2)cc1 (centres undefined)	1	i	-11	1	63*	i	329*	377*
Cc1ccc(Cl)cc1N1CCN(C(=O)c2noc(C(C)C)c2[N+](=O)[O-])CC1	0	8	-1	-3	1	3	·	·
CCOC(=O)[C@@H]1CSCCS(=O)(=O)N1C(=O)[C@H](CCSC)NC(=O)OC(C)(C)C	·	-5	·	-2	-1	-4	·	·
CN1CCN(c2c(F)cc3c(=O)c(C(=O)O)cn4c3c2OCN4C)CC1	2	-351	0	-1	60*	-127	21*	30*
SMILES	AHR activator	ADAM10 inh	NR3A LBD binder	rCAG RNA binder	KLK7 zymogen act	ADAM17 inh	proKLK7 act conf	EDANS-DABCYL int	others
CCOc1cccc(-c2c(C(=O)N/N=C(\C)c3ccncc3)nnn2-c2nonc2N)c1	16	7	-2	2	-1	2	·	·
CC(=O)N1CCC2(CC1)CC(=O)c1cc(OCC(=O)N3CCCC3)ccc1O2	1	i	1	-6	40*	-369	53*	55*
CC1(C(=O)NS(=O)(=O)Cc2ccccc2C(F)(F)F)CCN1C(=O)Cc1ccccc1 (centres undefined)	·	-20	·	14	0	-3	·	·
CCc1cc(=O)oc2c(C)c(O)c(CN3CCCCC3)cc12	6	i	-1	1	49*	i	64*	79*
C[C@H]1C(c2ccc(F)cc2)=NN(c2ccccc2)[C@@H]1CO	·	i	-8	2	23*	-478	-13	-26
COc1ccc(-c2csc(-c3ccc(C(=O)O)cc3)n2)cc1	1	-479	1	13	22*	-133	35*	53*
CC1(C2CC2)NC(=O)N(CC(=O)Nc2ccc(C(F)(F)F)cc2)C1=O (centres undefined)	2	-6	-1	2	-1	2	·	·
NCCNc1ccc(C(=O)N2c3ccccc3Sc3ccccc32)cc1[N+](=O)[O-]	2	6	-2	30	0	-2	·	·
COc1ccc(OC)c(/C=C/C(=O)N(C)CC(=O)Nc2ccc(C)cc2)c1	29	i	-1	-4	27*	-362	64*	68*
Cn1c(=O)c2cc(NC(=S)NC3CC3)ccc2n1Cc1ccc(F)cc1	·	i	·	3	14*	-157	9	14*
COCCCn1c(=N)c(C(=O)NCC2CCCO2)cc2c(=O)n3cccc(C)c3nc21 (centres undefined)	10	i	0	2	121*	i	61*	71*
